In the library only some 19% were active in any assay of this set; here they are far more common.
KB-V1 MDR tox: kills drug-selected multidrug resistant KB-V1 cells. KB-V1 MDR cells viability, CellTiter-Glo, 72 h. Potency, µM (series often up to 46.1 µM), actives largely listed as cytotoxic. actives 3.4% (n = 400,000). AID 1347076; note: nearly all actives have a fitted effect of over 60% in size
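Potencies derive from concentration-effect curves fitted to normalized luminescence (CellTiter-Glo) of KB-V1 cells treated for 72 h at 37 degrees C in phenol-red-free DMEM containing 10% FBS.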
HT1080 IDH1KD tx: HT-1080 IDH1 knockdown cell toxicity (counter line); AID 686971; actives 2% (n = 360,000); Potency, µM (top dose mostly 46.1 µM), without a hit: at the highest dose activity, negative = toxicity, actives largely listed as cytotoxic; HT-1080 IDH1 knockdown viability, ATP luminescence, 48 h;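 note: 0% = DMSO wells and -100% = cell-free medium wells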
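Knockdown cells (IDH1KD HT-1080) received compounds 2 h after plating at 750 cells/well and were kept 48 h at 37 °C in 5% FBS RPMI. A CellTiter-Glo luminescence read gave % activity for curve fitting.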
HT1080-NT tox: kills 2HG-producing HT-1080-NT fibrosarcoma cells. HT-1080-NT fibrosarcoma viability, CellTiter-Glo ATP luminescence, 48 h. Potency, µM (highest dose often 46.1 µM), inactives show at the top dose activity, negative = less viability, usual class: cytotoxic. actives 1.6% (n = 360,000). AID 686970;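 note: NT is the 2HG producing partner of a matched IDH1 knockdown line; 0% = DMSO-treated cells and -100% = media-only wells without cells; nearly all actives have a fitted effect of over 55% in size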
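Luminescent CellTiter-Glo readout after 48 hours of compound exposure at 37 degrees C defined viability of HT-1080-NT cells. Activity was normalized to DMSO wells and cell-free media wells; concentration-response curves were fitted and assigned curve classes.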
DT40 TDP1 no CPT: qHTS for Inhibitors of human tyrosyl-DNA phosphodiesterase 1 (TDP1): qHTS in cells in absence of CPT. DT40 Tdp1-/- hTDP1 cells, no CPT, ATP luminescence, 48 h. Potency, µM (doses to about 46.2 µM), for the others: at the top dose activity change, negative = growth inhibition, actives largely listed as inhibitors. actives 15% (n = 420,000); note: nearly all actives have a fitted effect of over 55% in size
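Cells were dispensed at 400 per well, compounds added by pin tool, plates incubated ≥48 hr at 37 °C, then CellTiter-Glo added for 30 min at room temperature before luminescence reading. Line: DT40 Tdp1-/- complemented with hTDP1; camptothecin omitted.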
TDP1 cell CPT: DT40-hTDP1 cell growth loss with CPT; chicken DT40 Tdp1-/-;hTDP1 cells + 20 nM CPT, ATP luminescence, 48 h; Potency, µM (series often up to 46.2 µM), for inactives: top-dose activity change, negative = growth inhibition, actives largely listed as inhibitors; actives 12% (n = 420,000); note: nearly all actives have a fitted effect of over 55% in size
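Chicken DT40 Tdp1-/- cells stably complemented with human TDP1 were seeded at 400 cells/well in medium containing 20 nM camptothecin, exposed to pin-transferred compounds, and grown at 37 °C for at least 48 hr. Viability was read as ATP luminescence.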
KB-3-1 cytotox: KB-3-1 parental cell cytotoxicity; Potency, µM (top dose mostly 46.1 µM), hits mostly cytotoxic; KB-3-1 viability, CellTiter-Glo ATP luminescence, 72 h; actives 1.4% (n = 400,000); note: nearly all actives have a fitted effect of over 60% in size
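KB-3-1 parental drug-naive adenocarcinoma cells in DMEM/10% FBS, incubated 72 h at 37 C with pin-transferred compounds across a concentration series. Viability by CellTiter-Glo luminescence; concentration-response curves fitted after normalization.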
* hit, by the source's call; i = inactive; ? = inconclusive; . = no result given; [ ] = another dose, or the depositor's remark. Calls come from the whole dose curve; as a rule, active = well fitted curve in the direction sought with a large enough effect; inconclusive = small, poorly fitted or top-dose-only effect, or another doubt; inactive = no such curve, though single readings can be large; an effect the other way counts as inactive or inconclusive. Unless noted, % is set by controls: 0 for no effect and ±100 for the full control effect; potency is the fitted concentration of half-maximal effect.

SMILES	KB-V1 MDR tox	HT1080 IDH1KD tx	HT1080-NT tox	DT40 TDP1 no CPT	TDP1 cell CPT	KB-3-1 cytotox
CCOC(=O)N1CCN(S(=O)(=O)c2ccc(F)c(C(=O)Nc3cc(C)cc(C)c3)c2)CC1	i	-3%	15%	-29%	0%	i
COc1ccccc1-c1n[nH]nc1C1=CC(=O)C[C@H](c2ccc(F)cc2)C1	i	-6%	-3%	?	?	i
COc1cccc(C(O)C2OC(=O)c3ccccc32)c1OC (stereo unspecified)	i	-2%	20%	9.2µM*	4%	i
CCOC(=O)c1sc2nc(C)nc(SC(C)C(=O)N(C)c3ccccc3)c2c1C (stereo unspecified)	?	-1%	-1%	?	?	i
O=C(NCc1ccco1)c1cccc(-c2ccc3nccn3c2)c1	i	2%	11%	?	?	i
CCc1nnc(NC(=O)C23CC4CC(CC(C4)C2)C3)s1	i	1%	-1%	-1%	-11%	i
CC(Sc1nncs1)C(=O)NCC(=O)Nc1ccc(F)c(F)c1F (stereo unspecified)	i	11%	9%	-21%	-11%	i
O=C(Nc1ccc(Cc2ccncc2)cc1)c1ccc(S(=O)(=O)N2CCCC2)cc1	?	?	-18%	10µM*	13µM*	i
N=c1sc2ccccc2n1-c1ccccc1	?	?	-10%	26µM*	?	?
CCSc1nc2c([nH]c3ccccc32)c(=O)n1-c1ccc(F)cc1	?	.	.	?	21µM*	i
O=S(=O)(c1ccc2ccccc2c1)N1CCN=C1SCc1cccnc1	i	5%	0%	?	23µM*	i
Nc1nc2ccccc2n1S(=O)(=O)c1ccccc1	i	-1%	-7%	?	?	i
COc1ccc(-n2c(SCC(=O)O)nc3sc4c(c3c2=O)CCCC4)cc1	i	-9%	-4%	1%	-3%	i
Cn1c(SCC(=O)Nc2cccc(F)c2)nc2c(c1=O)SCC2	.	-4%	-8%	18µM*	15µM*	.
Oc1ccc(OCc2ccccc2)cc1	.	.	.	?	4µM*	.
COc1ccc(CN2CCn3ncc(C(=O)Nc4cc(C)cc(C)c4)c3C2=O)cc1	i	?	?	?	5.8µM*	i
COC(=O)N/N=C/c1cn(Cc2ccccc2Cl)c2ccccc12	i	?	-19%	21µM*	18µM*	i
COc1cc2c(cc1OC)C(C(=O)c1ccc(OC)c(OC)c1O)=NCC2	.	.	.	-24%[9.04 µM]	-14%[9.04 µM]	.
COc1ccccc1C(=O)N/C(=C/c1ccc(Br)cc1)C(=O)N1CCCC1	i	-24%	-20%	21µM*	26µM*	i
Cc1nc2oc3c(NCc4ccccn4)ncnc3c2c2c1COC(C)(C)C2	2.1µM*	1%	-3%	?	-24%	?
COc1cc(/C=C/C(=O)O)cc(S(=O)(=O)Nc2ccc3nc(SC)sc3c2)c1OC	i	4%	2%	15%	-5%	i
CCNc1ccc(/C=C/c2ccnc3ccccc23)cc1	i	.	.	4µM*	-109%	?
C=CCN(CC=C)c1ccc(/C=C/c2ccnc3ccccc23)cc1	?	.	.	?	18µM*	?

Screening results as filed in PubChem BioAssay.
